From ChEMBL document CHEMBL4513146, “CO-ADD screening of Karazin Kharkiv National University (Ukraine) compounds”
Results with a measured potency or affinity are listed apart.

Legend:
Staphylococcus aureus = details: Concentration 32 ug.mL-1;; ASSAY_TEST Inhibition of Bacterial Growth; detection method Absorption (OD600); MEDIA CAMHB; plate type 384well; NBS; CORNING #3640; time 18 hr
Escherichia coli = details: Concentration 32 ug.mL-1;; ASSAY_TEST Inhibition of Bacterial Growth; detection method Absorption (OD600); MEDIA CAMHB; plate type 384well; NBS; CORNING #3640; time 18 hr

Row | SMILES | Inhibition (Staphylococcus aureus) [%] | Inhibition (Escherichia coli) [%]
1 | CCc1nnc2c(S(=O)(=O)N(Cc3ccccc3C)c3ccc(C(C)C)cc3)cccn12 | 3.95 | -8.12
2 | O=S(=O)(c1cccn2cnnc12)N(Cc1cccc(Cl)c1)c1ccc(F)cc1 | -11.31 | -14.45
3 | CCCCn1c(=O)c2sccc2n2c(=O)n(CC(=O)c3cccc(OC)c3)nc12 | 9.41 | 0.65
4 | COc1ccc(NC(=O)Cn2nc3c4cc(-c5ccc(C)cc5)nn4ccn3c2=O)c(OC)c1 | 1.08 | -1.29
5 | CCCCc1ccc(NC(=O)Cn2nc3c(SC4CCCCC4)nccn3c2=O)cc1 | -1.79 | -6.08
6 | O=C(Cn1nc2c3cc(-c4ccc(Cl)cc4)nn3ccn2c1=O)Nc1ccc2c(c1)OCO2 | 8.69 | 2.9
7 | Cc1ccc(-c2cc3c4nn(CC(=O)Nc5cc(F)ccc5C)c(=O)n4ccn3n2)cc1C | 8.9 | -4.51
8 | CCOC(=O)C1CCN(c2nc3ccccc3n3c(=O)n(CC(=O)Nc4ccccc4F)nc23)CC1 | 2.72 | -5.37
9 | Cc1ccc(Sc2nccn3c(=O)n(CC(=O)Nc4ccc(F)c(Cl)c4)nc23)c(C)c1 | -12.28 | -15.97
10 | O=C(Cn1nc2c3cc(-c4ccc(Cl)cc4)nn3ccn2c1=O)NCc1ccccc1 | 12.1 | 4.95
11 | CCC(Sc1nnc2c(=O)n(-c3ccccc3)ccn12)C(=O)Nc1cc(F)ccc1F (stereo unspecified) | 6.45 | -6.05
12 | CCOC(=O)c1ccccc1NC(=O)CSc1nnc2ccc(C(=O)Nc3cccc(F)c3)cn12 | 9.51 | -2.64
13 | Cc1ccc(Cn2nc3c(=O)n(-c4cccc(F)c4)ccn3c2=O)cc1 | 6.58 | -11.98
14 | Cc1ccc(Cl)cc1NC(=O)CSc1nc2ccccc2n2c(C(C)C)nnc12 | 0.87 | -1.5
15 | COC(=O)c1ccc(NC(=O)CSc2nc3ccccc3n3c(C(C)C)nnc23)cc1 | 12.04 | -0.7
16 | Cc1ccccc1NC(=O)Cn1nc2c(SC3CCCCC3)nccn2c1=O | 1.84 | -9.01
17 | COc1cc(NC(=O)Cn2nc3ccc(SC(C)(C)C)nn3c2=O)cc(OC)c1OC | 10.38 | 1.07

Row | SMILES | Inhibition (Staphylococcus aureus) [%] | Inhibition (Escherichia coli) [%]
18 | Cc1ccc(-c2ccc3nn(CC(=O)NCc4ccc(Cl)cc4)c(=O)n3n2)cc1C | -0.74 | -5.52
19 | COc1ccc(NC(=O)Cn2nc3c(N4CCCC4)nccn3c2=O)cc1 | 5.17 | 5.65
20 | COc1ccc(NC(=O)Cn2nc3ccc(SCc4ccc(Cl)cc4)nn3c2=O)cc1Cl | -4.58 | -11.11
21 | CC1CC(C)CN(c2nccn3c(=O)n(CC(=O)Nc4cccc(C(F)(F)F)c4)nc23)C1 (stereo unspecified) | 16.31 | 0.9
22 | O=c1c2nnc(SCc3ccc(Cl)cc3)n2ccn1-c1ccc(F)cc1 | 4.01 | 2.84
23 | CSc1cccc(NC(=O)Cn2nc3c(Oc4ccccc4C)nccn3c2=O)c1 | 6.72 | -2.85
24 | COc1ccc(CN(c2ccc(C(C)C)cc2)S(=O)(=O)c2cccn3cnnc23)cc1 | 4.26 | 1.37
25 | COc1cccc(CN(c2cc(C)cc(C)c2)S(=O)(=O)c2cccn3c(C)nnc23)c1 | -0.14 | -8.8
26 | Cc1cccc(C)c1NC(=O)Cn1c(=O)c2nnc(C(C)C)n2c2ccccc21 | 9.36 | 1.82
27 | CC(C)c1ccc(N(Cc2cc(F)cc(F)c2)S(=O)(=O)c2cccn3cnnc23)cc1 | 8.68 | -1.47
28 | COc1ccc(NC(=O)c2ccc3nn(CC(=O)Nc4ccc(C(C)=O)cc4)c(=O)n3c2)cc1 | 15.44 | -1.93
29 | CCc1nnc2c(SCC(=O)NCc3ccccc3Cl)nc3ccccc3n12 | 4.41 | -6.59
30 | COCCCNC(=O)CSc1nnc2c(=O)n(Cc3ccccc3F)ccn12 | -1.95 | 0.71
31 | O=C(Cn1nc2nc(Nc3ccc(F)cc3)ccn2c1=O)N1CCOCC1 | 9.39 | -3.26
32 | CCc1ccccc1Sc1nccn2c(=O)n(CC(=O)Nc3c(C)cccc3C)nc12 | 13.44 | 0
33 | O=C(Cn1nc2ccc(-c3ccccc3)nn2c1=O)Nc1ccc(Cl)c(C(F)(F)F)c1 | 6.21 | -6.69
